Source: PubChem BioAssay
The source made the active and inactive calls.

Legend:
[1] = small molecules captured by biotinylated probe aFSTL3 – biochemical, small-molecule microarray, fluorescence 635/667, stem cell growth factor project, primary screen (AID 1064); conditions: higher = more signal;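 further: measures binding of the biotinylated anti-FSTL3 antibody to printed compounds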
[2] = binders from COS7 lysate, DM2A8 probe, primary screen, torsin A project, cell lysate, small-molecule microarray, fluorescence 635/667 (AID 1065); conditions: higher = more signal, COS7 lysate expressing mutant human TOR1A
[3] = small molecules captured by biotinylated probe aFGF2 – biochemical, small-molecule microarray, fluorescence 635/667, stem cell growth factor project, primary screen (AID 1067); conditions: higher = more signal;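 further: measures binding of biotinylated aFGF2 protein to printed compounds on slides; z-score merges feature fluorescence and signal-to-noise across triplicate slides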
[4] = small molecules captured by biotinylated probe aFGF10 – biochemical, small-molecule microarray, fluorescence 635/667, stem cell growth factor project, primary screen (AID 1071); conditions: higher = more signal;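 further: score merges 667 nm spot intensity and signal to noise from triplicate slides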
[5] = target: Neurogenic locus notch homolog protein 2 (Homo sapiens) (UniProt Q04721); experiment: small molecules binding Notch2 protein – biochemical, small-molecule microarray, 635 nm fluorescence, stem cell growth factors, primary screen (AID 1073); conditions: higher = more signal
[6] = target: Pro-neuregulin-1, membrane-bound isoform (Homo sapiens) (UniProt Q02297); experiment: small molecules binding neuregulin-1 protein – biochemical, small-molecule microarray, fluorescence 635/667, psychiatric disease protein project, primary screen (AID 1075); conditions: NRG1 binding, 635 nm fluorescence, higher = more signal;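 further: score combines 667 nm spot fluorescence with signal to noise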
[7] = system: Neuregulin-1 EGF-like domain; experiment: small molecules binding NRG1 EGF domain – biochemical, small-molecule microarray, 635 nm fluorescence, primary screen (AID 1081); conditions: higher = more signal;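 further: binding of the protein to compounds printed on small-molecule microarray slides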
[8] = FRG1 expression reporter modulators in myotubes – cell-based, C2C12 myotubes, firefly/Renilla luciferase, luminescence, FRG1 inhibition for FSHD, primary screen (AID 1084); conditions: FRG1 promoter luciferase, higher = more signal, called active from +8 up or from −8 down
[9] = small molecules captured by biotinylated probe aFST – biochemical, small-molecule microarray, fluorescence 635/667, stem cell growth factor project, primary screen (AID 1086); conditions: higher = more signal;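 further: score merges 667 nm fluorescence with signal-to-noise of each printed compound spot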
[10] = binders of probe aHhip on microarray, primary screen, stem cell growth factor project, biochemical, small-molecule microarray, fluorescence 635/667 (AID 1087); conditions: higher = more signal;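 further: score merges spot fluorescence at 667nm with spot signal to noise ratio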
[11] = system: PRMT1 (protein arginine N-methyltransferase 1); experiment: small molecules binding arginine methyltransferase PRMT1 – biochemical, small-molecule microarray, 635 nm fluorescence, primary screen (AID 1088); conditions: higher = more signal;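 further: binding of Prmt1 protein to compounds spotted on small-molecule microarray slides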
[12] = growth effects on S. cerevisiae YJM789 – YJM789 clinical isolate, OD600, 24 h, basal, primary screen (AID 1089); conditions: higher = more signal, called active from +8 up or from −8 down;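 further: growth of clinical yeast isolate S. cerevisiae YJM 789 seeded 1000 cells per well; test concentration not given here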
[13] = S. pombe growth modifiers, basal conditions – strain 972, OD600, 24 h, no modulator, primary screen (AID 1090);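 further: basal condition with compound alone and no growth modifier present; test concentration not given here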; conditions: S. pombe 972 growth, higher = more signal, called active from +8 up or from −8 down
[14] = budding yeast growth modifiers under rapamycin – strain BY4716, OD600, 96 h, primary screen (AID 1091); further: test concentration not given here; conditions: S. cerevisiae BY4716 + rapamycin, higher = more signal, called active from +8 up or from −8 down
[15] = target: Torsin-1A-interacting protein 2 (Homo sapiens) (UniProt Q8NFQ8); experiment: small molecules binding lysate-expressed LULL1 – cell lysate, human LULL1 lysate, 635/667 nm fluorescence, primary screen (AID 1092); conditions: small-molecule microarray, hLULL1 lysate binding, 635 nm fluorescence; higher = more signal;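 further: probe is lysate of COS7 cells overexpressing human LULL1; score merges per-feature 667 nm fluorescence with signal-to-noise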
[16] = optical density change of DRC41 E. coli – strain DRC41, OD650, 24 h, E. coli filamentation project, primary screen (AID 1093);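 further: MC1000 strain lacking acrAB efflux and sulA so SOS filamentation is blocked; test concentration not given here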; conditions: E. coli DRC41 growth, higher = more signal, called active from +8 up or from −8 down
[17] = probe aLefty2 binding to arrayed compounds – biochemical, biotinylated probe, 635/667 nm fluorescence, primary screen (AID 1094); conditions: small-molecule microarray, higher = more signal;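 further: score merges spot fluorescence near 667 nm with spot signal-to-noise ratio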
[18] = system: Noggin (protein binding on small-molecule microarray); experiment: small molecules binding Noggin protein – biochemical, 635/667 nm fluorescence, primary screen (AID 1095); conditions: 635 nm fluorescence, higher = more signal;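 further: score merges 667 nm feature fluorescence with signal to noise over triplicate slides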
[19] = target: Neurogenic locus notch homolog protein 3 (Homo sapiens) (UniProt Q9UM47); experiment: small molecules binding NOTCH3 protein – biochemical, 635/667 nm fluorescence, primary screen (AID 1096); conditions: small-molecule microarray, 635 nm fluorescence, higher = more signal
[20] = probe aEGFR binding to arrayed compounds – biochemical, biotinylated probe, 635/667 nm fluorescence, primary screen (AID 1097); conditions: small-molecule microarray, higher = more signal;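 further: probe is a biotinylated anti-EGFR antibody binding compounds printed on slides; score combines fluorescence near 667 nm and signal to noise of each spot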

Chain of Neurogenic locus notch homolog protein 3 (Homo sapiens) (Q9UM47 whole entry, looked up): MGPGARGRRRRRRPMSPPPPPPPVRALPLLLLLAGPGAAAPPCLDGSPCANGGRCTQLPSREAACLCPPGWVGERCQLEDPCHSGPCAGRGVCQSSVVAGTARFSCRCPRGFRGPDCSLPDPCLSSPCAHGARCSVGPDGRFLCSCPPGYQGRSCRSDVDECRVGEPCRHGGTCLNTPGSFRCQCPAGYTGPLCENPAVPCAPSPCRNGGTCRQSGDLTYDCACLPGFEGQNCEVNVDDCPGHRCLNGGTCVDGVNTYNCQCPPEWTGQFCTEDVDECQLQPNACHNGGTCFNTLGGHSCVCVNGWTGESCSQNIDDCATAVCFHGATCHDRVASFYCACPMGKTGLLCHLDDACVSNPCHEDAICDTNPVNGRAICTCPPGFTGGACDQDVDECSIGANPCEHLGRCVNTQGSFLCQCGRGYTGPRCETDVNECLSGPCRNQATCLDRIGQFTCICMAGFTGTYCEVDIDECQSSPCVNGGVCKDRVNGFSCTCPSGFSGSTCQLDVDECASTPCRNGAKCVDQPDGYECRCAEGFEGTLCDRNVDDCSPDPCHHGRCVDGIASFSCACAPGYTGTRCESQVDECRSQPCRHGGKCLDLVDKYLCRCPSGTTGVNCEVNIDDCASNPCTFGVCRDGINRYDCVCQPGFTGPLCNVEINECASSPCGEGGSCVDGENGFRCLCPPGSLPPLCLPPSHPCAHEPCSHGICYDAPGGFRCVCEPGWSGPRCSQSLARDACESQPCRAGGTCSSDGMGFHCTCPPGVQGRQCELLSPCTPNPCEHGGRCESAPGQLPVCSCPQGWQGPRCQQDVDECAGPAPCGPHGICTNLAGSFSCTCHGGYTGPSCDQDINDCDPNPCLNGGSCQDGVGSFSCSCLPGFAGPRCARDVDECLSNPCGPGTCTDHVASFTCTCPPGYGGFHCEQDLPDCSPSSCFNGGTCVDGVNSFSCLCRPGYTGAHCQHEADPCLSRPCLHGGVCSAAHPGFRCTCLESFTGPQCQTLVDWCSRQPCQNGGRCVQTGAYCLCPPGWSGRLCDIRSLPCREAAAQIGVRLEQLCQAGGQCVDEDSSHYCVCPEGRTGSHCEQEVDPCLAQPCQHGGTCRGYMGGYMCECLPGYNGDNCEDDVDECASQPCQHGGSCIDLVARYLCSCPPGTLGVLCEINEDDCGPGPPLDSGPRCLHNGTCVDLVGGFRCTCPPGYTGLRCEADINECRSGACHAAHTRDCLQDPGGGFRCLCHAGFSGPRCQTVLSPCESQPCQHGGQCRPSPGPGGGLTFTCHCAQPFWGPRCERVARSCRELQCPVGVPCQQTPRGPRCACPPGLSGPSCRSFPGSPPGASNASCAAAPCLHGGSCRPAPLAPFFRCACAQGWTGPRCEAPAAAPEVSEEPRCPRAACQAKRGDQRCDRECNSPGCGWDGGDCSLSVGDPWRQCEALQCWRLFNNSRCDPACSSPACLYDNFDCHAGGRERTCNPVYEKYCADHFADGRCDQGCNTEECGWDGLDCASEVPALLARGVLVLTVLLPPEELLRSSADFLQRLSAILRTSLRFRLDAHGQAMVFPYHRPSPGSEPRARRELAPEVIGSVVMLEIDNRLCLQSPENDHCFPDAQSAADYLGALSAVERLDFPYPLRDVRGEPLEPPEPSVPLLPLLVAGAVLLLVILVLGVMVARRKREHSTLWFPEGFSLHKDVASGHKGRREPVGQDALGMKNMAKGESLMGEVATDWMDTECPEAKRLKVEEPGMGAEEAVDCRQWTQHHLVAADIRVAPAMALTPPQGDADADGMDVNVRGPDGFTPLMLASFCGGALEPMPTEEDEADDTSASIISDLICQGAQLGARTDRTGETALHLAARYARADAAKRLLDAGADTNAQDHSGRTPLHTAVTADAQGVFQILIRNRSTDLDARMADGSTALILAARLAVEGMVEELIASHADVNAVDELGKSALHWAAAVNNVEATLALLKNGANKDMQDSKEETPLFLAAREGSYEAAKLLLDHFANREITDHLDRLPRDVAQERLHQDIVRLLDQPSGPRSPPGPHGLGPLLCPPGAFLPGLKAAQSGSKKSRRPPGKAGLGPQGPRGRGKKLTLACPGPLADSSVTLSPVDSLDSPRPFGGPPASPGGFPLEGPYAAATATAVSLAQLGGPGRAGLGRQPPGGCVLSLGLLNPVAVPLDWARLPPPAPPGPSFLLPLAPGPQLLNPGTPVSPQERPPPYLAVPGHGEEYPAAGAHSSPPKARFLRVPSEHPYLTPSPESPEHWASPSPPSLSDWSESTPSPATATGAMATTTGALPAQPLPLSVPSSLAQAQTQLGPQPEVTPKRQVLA
Chain of Neurogenic locus notch homolog protein 2 (Homo sapiens) (Q04721 whole entry, looked up, canonical isoform): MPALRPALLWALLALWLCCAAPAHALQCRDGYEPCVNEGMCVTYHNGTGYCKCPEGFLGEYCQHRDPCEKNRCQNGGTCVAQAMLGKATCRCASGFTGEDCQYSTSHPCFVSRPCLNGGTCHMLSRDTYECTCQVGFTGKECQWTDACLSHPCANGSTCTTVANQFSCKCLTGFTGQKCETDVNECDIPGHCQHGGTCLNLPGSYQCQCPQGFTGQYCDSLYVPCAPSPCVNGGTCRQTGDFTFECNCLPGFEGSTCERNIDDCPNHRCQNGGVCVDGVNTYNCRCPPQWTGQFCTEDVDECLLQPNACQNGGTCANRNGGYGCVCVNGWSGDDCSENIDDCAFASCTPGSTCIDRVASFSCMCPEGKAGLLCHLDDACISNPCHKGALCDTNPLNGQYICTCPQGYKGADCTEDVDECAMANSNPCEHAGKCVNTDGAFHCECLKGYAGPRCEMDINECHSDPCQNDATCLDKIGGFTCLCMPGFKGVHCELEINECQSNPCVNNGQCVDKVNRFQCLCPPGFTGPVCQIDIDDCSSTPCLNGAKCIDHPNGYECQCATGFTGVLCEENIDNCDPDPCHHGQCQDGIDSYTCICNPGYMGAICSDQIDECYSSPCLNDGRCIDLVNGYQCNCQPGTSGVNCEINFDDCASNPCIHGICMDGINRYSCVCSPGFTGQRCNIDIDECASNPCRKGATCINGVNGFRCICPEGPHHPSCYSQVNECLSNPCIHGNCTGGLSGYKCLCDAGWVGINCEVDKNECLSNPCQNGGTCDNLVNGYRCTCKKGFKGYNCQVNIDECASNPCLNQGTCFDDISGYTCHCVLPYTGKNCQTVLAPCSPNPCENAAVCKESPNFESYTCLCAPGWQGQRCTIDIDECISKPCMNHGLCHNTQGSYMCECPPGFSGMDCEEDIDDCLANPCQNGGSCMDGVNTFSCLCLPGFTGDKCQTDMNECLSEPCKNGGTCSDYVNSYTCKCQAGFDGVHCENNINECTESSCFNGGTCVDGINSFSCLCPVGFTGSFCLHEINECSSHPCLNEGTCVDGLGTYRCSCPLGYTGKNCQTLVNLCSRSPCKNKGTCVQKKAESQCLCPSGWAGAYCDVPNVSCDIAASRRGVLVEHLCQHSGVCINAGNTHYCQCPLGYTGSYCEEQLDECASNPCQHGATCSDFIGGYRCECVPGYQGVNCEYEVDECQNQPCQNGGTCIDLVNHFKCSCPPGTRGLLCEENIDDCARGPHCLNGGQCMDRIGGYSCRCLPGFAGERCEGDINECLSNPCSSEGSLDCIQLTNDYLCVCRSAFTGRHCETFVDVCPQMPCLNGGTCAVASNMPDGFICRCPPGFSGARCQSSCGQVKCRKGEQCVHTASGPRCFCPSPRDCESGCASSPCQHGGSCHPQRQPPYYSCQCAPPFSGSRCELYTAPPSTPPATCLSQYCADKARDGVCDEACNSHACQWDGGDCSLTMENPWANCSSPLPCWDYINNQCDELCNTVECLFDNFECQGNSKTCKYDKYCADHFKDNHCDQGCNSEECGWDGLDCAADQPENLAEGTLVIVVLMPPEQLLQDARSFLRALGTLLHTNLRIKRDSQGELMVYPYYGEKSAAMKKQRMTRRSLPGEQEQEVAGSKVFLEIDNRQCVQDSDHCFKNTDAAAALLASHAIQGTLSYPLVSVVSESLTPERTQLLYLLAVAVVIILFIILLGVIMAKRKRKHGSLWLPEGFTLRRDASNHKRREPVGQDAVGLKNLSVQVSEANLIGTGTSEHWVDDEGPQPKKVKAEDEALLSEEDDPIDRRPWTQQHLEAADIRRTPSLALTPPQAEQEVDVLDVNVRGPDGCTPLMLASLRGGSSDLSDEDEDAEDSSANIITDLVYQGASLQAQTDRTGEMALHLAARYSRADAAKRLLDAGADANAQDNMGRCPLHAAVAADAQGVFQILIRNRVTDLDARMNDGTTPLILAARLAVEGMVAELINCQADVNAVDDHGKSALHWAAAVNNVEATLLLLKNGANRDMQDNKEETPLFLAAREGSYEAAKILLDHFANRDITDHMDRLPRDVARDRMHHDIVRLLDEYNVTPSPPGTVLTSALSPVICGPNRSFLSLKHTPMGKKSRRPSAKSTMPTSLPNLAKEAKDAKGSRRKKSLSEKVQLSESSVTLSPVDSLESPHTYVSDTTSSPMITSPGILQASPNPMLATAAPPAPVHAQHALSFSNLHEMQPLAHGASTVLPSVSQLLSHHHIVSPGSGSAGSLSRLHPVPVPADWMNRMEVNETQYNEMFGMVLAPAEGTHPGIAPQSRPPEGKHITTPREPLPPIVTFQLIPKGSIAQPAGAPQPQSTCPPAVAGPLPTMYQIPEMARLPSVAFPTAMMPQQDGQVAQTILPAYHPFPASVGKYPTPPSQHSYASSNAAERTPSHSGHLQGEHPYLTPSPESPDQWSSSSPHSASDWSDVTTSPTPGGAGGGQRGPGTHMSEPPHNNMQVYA

Row | Compound | composite z-score [1] | composite z-score [2] | composite z-score [3] | composite z-score [4] | composite z-score [5] | composite z-score [6] | composite z-score [7] | z-score [8] | composite z-score [9] | composite z-score [10] | composite z-score [11] | z-score [12] | z-score [13] | z-score [14] | composite z-score [15] | z-score [16] | composite z-score [17] | composite z-score [18] | composite z-score [19] | composite z-score [20]
1 | COc1ccc([Si](C)(C)[C@H]2[C@H](CC(=O)N3CCC[C@H]3CO)O[C@@]3(C(=O)N(Cc4cccc(N5CCOC5=O)c4)c4ccccc43)[C@@H]2C)cc1 | -0.308 | 0.358 | -0.042 | 0.141 | 0.143 | 0.662 | 0.876 | -3.92 (inactive) | 0.548 | -0.169 | 1.55 | -1.53 (inactive) | 0.239 (inactive) | -1.71 (inactive) | 1.02 | 1.78 (inactive) | -0.23 | 1.28 | 1.11 | -0.0271
2 | COC(=O)[C@@]1(Cc2ccc(OC)cc2)[C@H]2c3cc(C(=O)N4CCCC4)n(CCCNc4ncc(C(F)(F)F)cc4Cl)c3C[C@H]2CN1C(=O)c1ccccc1 | 0.965 | 0.103 | 0.578 | 0.583 | 1.7 | 1.71 | 0.709 | 2.95 (inactive) | 2.32 | 1.31 | 0.0457 | -0.496 (inactive) | 1.11 (inactive) | 1.35 (inactive) | 1.8 | -0.537 (inactive) | 0.987 | 0.341 | 0.656 | 0.939
3 | COC(=O)[C@@]1(Cc2ccccc2)[C@H]2c3cc(C(=O)N4CCCC4)n(Cc4ccc(O)c(OC)c4)c3C[C@H]2CN1C(=O)c1ccccc1 | 0.528 | -0.162 | 0.185 | 0.0854 | 1.53 | 1.66 | 1.39 | -0.433 (inactive) | 1.04 | 0.651 | -0.358 | 1.21 (inactive) | 0.943 (inactive) | 2.06 (inactive) | 3.43 | -0.667 (inactive) | 0.641 | -0.786 | 0.79 | 0.249
4 | COC(=O)[C@@]1(Cc2ccccc2)[C@H]2c3cc(C(=O)N4CCCC4)n(Cc4c(CO)[nH]cc(C)c4=O)c3C[C@H]2CN1C(=O)c1ccccc1 | 1.13 | -0.0496 | 0.2 | 0.647 | 1.63 | 1.96 | 1.17 | 1.39 (inactive) | 0.915 | -0.121 | 0.138 | -0.0602 (inactive) | 0.94 (inactive) | 0.171 (inactive) | 3.18 | -0.799 (inactive) | 0.539 | -0.218 | 0.12 | 0.0478
5 | N#Cc1ccc(C(O)C2C=CC3C(=O)N(c4ccccc4)C(=O)C3N2Nc2ccccc2F)cc1 (stereo not given) | -0.367 | 0.362 | 0.315 | 0.936 | 1.37 | 1.24 | -0.0077 | 0.372 (inactive) | 0.716 | -0.0994 | 0.713 | -0.413 (inactive) | 0.135 (inactive) | -0.851 (inactive) | 2.93 | 0.246 (inactive) | -0.113 | 0.339 | 0.972 | 0.0262
6 | O=C(NCc1ccccc1)[C@@H]1c2ccccc2C(=O)N(C2Cc3ccccc3C2)[C@H]1c1ccc(CO)cc1 | 0.335 | 0.0455 | 0.0017 | 0.526 | 0.501 | 1.02 | 0.971 | -2.38 (inactive) | 0.435 | -0.181 | 1.56 | 0.106 (inactive) | 0.287 (inactive) | 0.644 (inactive) | 2.03 | -0.874 (inactive) | 0.126 | 0.149 | 1.03 | 0.194
